Assay results from PubChem BioAssay (EPA / NIEHS).
Calls of active or inactive are those of the source. The calls were made as follows: active = hit-call score of the fitted dose curve at least 0.9, where 1 is the maximum; inactive = score below 0.9.

Assays:
Conditions in all cases: mRNA level, 48 h; actives raise or lower the signal
[1] = read-out: Glutamate-cysteine ligase catalytic (GCLC), GCLC (gene 2729); assay: LTEA_HepaRG_GCLC: Life Technologies and Expression Analysis (LTEA) Assay for Glutamate-cysteine ligase catalytic (GCLC) using HepaRG (AID 2283498)
Method in brief: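 Expression by TaqMan qRT-PCR, normalized to three housekeeping genes (ACTB, GAPDH, POLR2A), with up- or down-regulation fitted against DMSO. HepaRG cells dosed in duplicate for 48 h with 8 half-log concentrations up to 100 uM, vehicle 0.5% DMSO.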

[2] = read-out: growth arrest and DNA damage 45 (GADD45G), GADD45G (gene 10912); assay: LTEA_HepaRG_GADD45G: Life Technologies and Expression Analysis (LTEA) Assay for growth arrest and DNA damage 45 (GADD45G) using HepaRG (AID 2283499)
Method in brief: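 HepaRG, 48 h exposure, top 100 uM, half-log 8-point series, 0.5% DMSO vehicle, duplicates. Readout: GADD45G transcript by qRT-PCR (Fluidigm array), housekeeping-normalised (ACTB/GAPDH/POLR2A). Bidirectional curve fit vs DMSO baseline.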

[3] = read-out: Glutamate-cysteine ligase regulatory (GCLM), GCLM (gene 2730); assay: LTEA_HepaRG_GCLM: Life Technologies and Expression Analysis (LTEA) Assay for Glutamate-cysteine ligase regulatory (GCLM) using HepaRG (AID 2283500)
Method in brief: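 Endpoint is GCLM transcript level by qRT-PCR, normalized to three housekeeping genes, after 48 h chemical exposure of human HepaRG cells (0.5% DMSO vehicle, top 100 uM, half-log dilutions). Fitting was bidirectional relative to DMSO.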

[4] = read-out: Glutathione S-transferase M3 (GSTM3), GSTM3 (gene 2947); assay: LTEA_HepaRG_GSTM3: Life Technologies and Expression Analysis (LTEA) Assay for Glutathione S-transferase M3 (GSTM3) using HepaRG (AID 2283501)
Method in brief: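 qRT-PCR read-out of GSTM3 transcript, normalized to three housekeeping genes, from human HepaRG cells after 48 h chemical exposure. Eight-point half-log series, top 100 uM, 0.5% DMSO vehicle; gain or loss fitted relative to DMSO baseline.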

[5] = read-out: Heat shock 70 kDa protein 1 (HSPA1A), gene 3303; assay: LTEA_HepaRG_HSPA1A: Life Technologies and Expression Analysis (LTEA) Assay for Heat shock 70 kDa protein 1 (HSPA1A) using HepaRG (AID 2283502)
Method in brief: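 Cells were plated and cultured for 48 h, then switched to serum-free induction medium. Chemicals were added at eight half-log concentrations up to 100 uM for 48 h. RNA was then isolated and HSPA1A measured by qRT-PCR with bidirectional curve fitting against DMSO.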

[6] = read-out: Hypoxia-inducible factor 1-alpha (Homo sapiens) (UniProt Q16665); assay: LTEA_HepaRG_HIF1A: Life Technologies and Expression Analysis (LTEA) Assay for Hypoxia-inducible factor 1 (HIF1A) Trancription factor using HepaRG (AID 2283503)
Method in brief: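 HIF1A transcript level read by qRT-PCR (ACTB, GAPDH, POLR2A normalization) after 48 h chemical exposure of HepaRG cultures. Eight half-log concentrations, top 100 uM, 0.5% DMSO vehicle, duplicates; bidirectional curve fit against DMSO baseline.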

[7] = read-out: 3-Hydroxy-3-Methylglutaryl-CoA Synthase 2 (HMGCS2), HMGCS2 (gene 3158); assay: LTEA_HepaRG_HMGCS2: Life Technologies and Expression Analysis (LTEA) Assay for 3-Hydroxy-3-Methylglutaryl-CoA Synthase 2 (HMGCS2) using HepaRG (AID 2283504)
Method in brief: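 qRT-PCR read-out of HMGCS2 transcript, normalised to three housekeeping genes, in HepaRG cells after 48 h chemical exposure. Eight-point curves from 100 uM, half-log dilutions, 0.5% DMSO vehicle; gain or loss fitted relative to DMSO baseline.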

HGF (gene 3082) = assay: LTEA_HepaRG_HGF: Life Technologies and Expression Analysis (LTEA) Assay for Hepatocyte Growth Facto (HGF) using HepaRG (AID 2283505)
Method in brief: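 HepaRG, 48 h dosing, 8-pt half-log series from 100 uM in 0.5% DMSO, duplicates. Readout: TaqMan qRT-PCR of HGF mRNA, housekeeping-normalized; bidirectional curve fit vs DMSO baseline.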

[8] = read-out: Intercellular Adhesion Molecule 1 (ICAM1), ICAM1 (gene 3383); assay: LTEA_HepaRG_ICAM1: Life Technologies and Expression Analysis (LTEA) Assay for Intercellular Adhesion Molecule 1 (ICAM1) using HepaRG (AID 2283507)
Method in brief: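 HepaRG, 48 h exposure, 8-pt half-log series from 100 uM, 0.5% DMSO vehicle, duplicates. Readout: TaqMan qRT-PCR mRNA, housekeeping-normalized (ACTB/GAPDH/POLR2A). Bidirectional curve fit vs DMSO baseline.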

[9] = read-out: Insulin-like growth factor-binding protein 1 (IGFBP1), IGFBP1 (gene 3484); assay: LTEA_HepaRG_IGFBP1: Life Technologies and Expression Analysis (LTEA) Assay for Insulin-like growth factor-binding protein 1 (IGFBP1) using HepaRG (AID 2283508)
Method in brief: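 qRT-PCR mRNA read-out (TaqMan, Fluidigm array), normalised to three housekeeping genes; HepaRG cells, 48 h exposure, 8-pt half-log series from 100 uM, 0.5% DMSO vehicle; bidirectional curve fit vs DMSO baseline.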

[10] = read-out: Interleukin 6 (IL6), IL6 (gene 3569); assay: LTEA_HepaRG_IL6: Life Technologies and Expression Analysis (LTEA) Assay for Interleukin 6 (IL6) using HepaRG (AID 2283509)
Method in brief: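 Transcript levels, normalized to three housekeeping genes, were quantified by qRT-PCR after 48 h chemical treatment of HepaRG cells. Eight-point half-log series from 100 uM in 0.5% DMSO, duplicates. Fitted both directions against DMSO baseline.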

[11] = read-out: Interleukin 6 Receptor (IL6R), IL6R (gene 3570); assay: LTEA_HepaRG_IL6R: Life Technologies and Expression Analysis (LTEA) Assay for Interleukin 6 Receptor (IL6R) using HepaRG (AID 2283510);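 as to AC50: differentiated human HepaRG liver cells in serum-free induction medium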
Method in brief: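 Cells were thawed, plated and cultured 48 h, then medium was changed to serum-free induction medium. Chemicals were added in duplicate (100 uM top, half-log steps, 0.5% DMSO) for 48 h. Lysates were analyzed by qRT-PCR for IL6R expression.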

[12] = read-out: Potassium channel subfamily K member 1 (KCNK1), KCNK1 (gene 3775); assay: LTEA_HepaRG_KCNK1: Life Technologies and Expression Analysis (LTEA) Assay for Potassium channel subfamily K member 1 (KCNK1) using HepaRG (AID 2283511)
Method in brief: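 KCNK1 transcript measured by TaqMan qRT-PCR against three housekeeping genes, after HepaRG cells were treated 48 h with eight half-log concentrations (top 100 uM, 0.5% DMSO). Curves fitted bidirectionally relative to vehicle.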

[13] = read-out: Keratin 19 (KRT19), KRT19 (gene 3880); assay: LTEA_HepaRG_KRT19: Life Technologies and Expression Analysis (LTEA) Assay for Keratin 19 (KRT19) using HepaRG (AID 2283512)
Method in brief: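 HepaRG, 48 h chemical exposure, 8-pt half-log CRC from 100 uM, 0.5% DMSO vehicle, duplicates. Readout: TaqMan qRT-PCR of KRT19 mRNA, housekeeping-normalized (ACTB/GAPDH/POLR2A). Bidirectional fit vs DMSO baseline.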

[14] = read-out: JUN Transcription Factor, JUN (gene 3725); assay: LTEA_HepaRG_JUN: Life Technologies and Expression Analysis (LTEA) Assay for JUN Transcription Factor using HepaRG (AID 2283513)
Method in brief: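 Read-out is JUN transcript level by TaqMan qRT-PCR, normalized to ACTB, GAPDH and POLR2A, after 48 h chemical treatment of HepaRG cells. Concentration-response spanned eight half-log points up to 100 uM in 0.5% DMSO.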

[15] = read-out: Lipase C (LIPC), LIPC (gene 3990); assay: LTEA_HepaRG_LIPC: Life Technologies and Expression Analysis (LTEA) Assay for Lipase C (LIPC) using HepaRG (AID 2283514)
Method in brief: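 LIPC expression was quantified by qRT-PCR against three housekeeping genes (ACTB, GAPDH, POLR2A). Differentiated human HepaRG cells received eight half-log doses (top 100 uM, 0.5% DMSO) in duplicate for 48 h; fitting bidirectional relative to DMSO.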

[16] = read-out: Lipoprotein lipase (LPL), LPL (gene 4023); assay: LTEA_HepaRG_LPL: Life Technologies and Expression Analysis (LTEA) Assay for Lipoprotein lipase (LPL) using HepaRG (AID 2283515)
Method in brief: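 LPL transcript levels quantified by TaqMan qRT-PCR against three housekeeping genes after 48 h chemical treatment of HepaRG cells. Eight-point half-log series from 100 uM in 0.5% DMSO, tested in duplicate; bidirectional fitting versus vehicle.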

[17] = read-out: MicroRNA 122 (MIR122), gene 406906; assay: LTEA_HepaRG_MIR122: Life Technologies and Expression Analysis (LTEA) Assay for MicroRNA 122 (MIR122) using HepaRG (AID 2283516); also: the transcript read is the microRNA miR-122
Method in brief: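 Human liver HepaRG cultures receive test chemicals for 48 h at eight half-log concentrations from 100 uM. Expression is quantified by qRT-PCR with ACTB/GAPDH/POLR2A normalization and fitted bidirectionally against 0.5% DMSO.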

[18] = read-out: matrix metalloproteinase-10 (MMP10), MMP10 (gene 4319); assay: LTEA_HepaRG_MMP10: Life Technologies and Expression Analysis (LTEA) Assay for matrix metalloproteinase-10 (MMP10) using HepaRG (AID 2283517)
Method in brief: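 Expression measured by TaqMan qRT-PCR with ACTB/GAPDH/POLR2A normalisation after 48 h chemical exposure of HepaRG cells. Eight half-log concentrations, top 100 uM, 0.5% DMSO vehicle, duplicates; gain or loss fitted against vehicle.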

[19] = read-out: Insulin Like Growth Factor 1 (IGF1), IGF1 (gene 3479); assay: LTEA_HepaRG_IGF1: Life Technologies and Expression Analysis (LTEA) Assay for Insulin Like Growth Factor 1 (IGF1) using HepaRG (AID 2283506)
Method in brief: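 Cells are thawed, plated and cultured 48 h, then exposed in duplicate to chemical (highest 100 uM, half-log steps, 0.5% DMSO) for another 48 h. Total RNA is analysed by Fluidigm qRT-PCR for IGF1 expression relative to vehicle.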

Measured: AC50

Chain of Hypoxia-inducible factor 1-alpha (Homo sapiens) (Q16665 whole entry, looked up): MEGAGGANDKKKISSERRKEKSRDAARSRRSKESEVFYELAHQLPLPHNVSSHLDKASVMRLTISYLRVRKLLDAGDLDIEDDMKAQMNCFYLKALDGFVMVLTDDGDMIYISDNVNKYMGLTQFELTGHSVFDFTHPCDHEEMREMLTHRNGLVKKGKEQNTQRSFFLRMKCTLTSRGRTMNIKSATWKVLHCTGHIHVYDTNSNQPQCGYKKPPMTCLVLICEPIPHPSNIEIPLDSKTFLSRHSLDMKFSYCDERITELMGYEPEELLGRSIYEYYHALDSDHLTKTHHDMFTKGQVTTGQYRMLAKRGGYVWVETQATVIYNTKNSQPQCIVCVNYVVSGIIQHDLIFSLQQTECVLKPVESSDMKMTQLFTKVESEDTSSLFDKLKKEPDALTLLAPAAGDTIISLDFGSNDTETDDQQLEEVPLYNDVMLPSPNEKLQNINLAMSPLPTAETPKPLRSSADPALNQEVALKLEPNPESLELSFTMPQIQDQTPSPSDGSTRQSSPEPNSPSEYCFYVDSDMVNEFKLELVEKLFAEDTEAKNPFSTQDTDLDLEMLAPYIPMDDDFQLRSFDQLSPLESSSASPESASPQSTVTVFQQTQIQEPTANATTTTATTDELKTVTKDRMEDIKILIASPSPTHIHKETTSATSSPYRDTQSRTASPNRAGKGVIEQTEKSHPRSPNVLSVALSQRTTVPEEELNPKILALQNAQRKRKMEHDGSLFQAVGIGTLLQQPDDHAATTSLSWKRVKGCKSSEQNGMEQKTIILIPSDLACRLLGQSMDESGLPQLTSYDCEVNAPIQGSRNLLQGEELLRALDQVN

O=C(O)CCCCC(=O)O
not listed: [19]
inactive: all other assays above

CN[C@H]1CC[C@@H](c2ccc(Cl)c(Cl)c2)c2ccc(S(N)(=O)=O)cc21
active: [2] 71.1 µM | [7] 50 µM | [19] 87.7 µM | [8] 74.8 µM | [9] 57.7 µM | [10] 77.4 µM | [11] 50 µM | [13] 10.9 µM | [14] 94.5 µM | [15] 15.8 µM | [16] 11.9 µM
inactive: [1] | [3] | [4] | [6] | HGF (gene 3082) | [12] | [17]

CCCCCCCCCCO
not listed: [5]
inactive: all other assays above

C=CCc1ccc(O)c(OC)c1
not listed: [14]
inactive: all other assays above

CCCCCCCCCCC
not listed: [18] | [19]
inactive: all other assays above

CC(C)c1ccc(C(=O)N=C(N)N)cc1S(C)(=O)=O
inactive: [2] | [6] | [7] | [10] | [13]
active: [1] 0.336 µM | [3] 0.441 µM | [4] 0.446 µM | [5] 7.39 µM | HGF (gene 3082) 7.39 µM | [19] 0.362 µM | [8] 0.388 µM | [9] 0.266 µM | [11] 0.276 µM | [12] 0.377 µM | [14] 0.395 µM | [15] 0.607 µM | [16] 0.31 µM | [18] 67.9 µM

CCCCCCCCCCCCCO
not listed: [14]
inactive: all other assays above

Cc1oc(-c2ccccc2)nc1CCOc1cccc2c1ccn2CCC(=O)O
inactive: [6] | HGF (gene 3082) | [12] | [14]
active: [1] 50 µM | [2] 90.2 µM | [3] 75.8 µM | [4] 9.92 µM | [7] 83.2 µM | [19] 69.9 µM | [8] 85.6 µM | [9] 93.1 µM | [10] 82 µM | [11] 77.6 µM | [13] 88.5 µM | [15] 79.2 µM | [16] 0.0309 µM | [18] 82.1 µM

Cc1cc(NC(=O)C(=O)O)cc(C)c1Oc1ccc(O)c2c1CCC2
active: [6] 0.021 µM | [19] 0.022 µM | [13] 0.0224 µM
not listed: [7] | [14] | [17]
inactive: all other assays above

CC(=O)C(C)=CC1C(C)=CCCC1(C)C (centres undefined)
not listed: [14] | [19]
inactive: all other assays above

COc1cc(-c2nc(NC(=O)c3cc4cc(C)cc(C)c4n3CC(=O)O)sc2CCC2CCCCC2)c(OC)cc1Cl
active: [1] 14 µM | [2] 3.17 µM | [3] 19.4 µM | [4] 3.86 µM | [5] 11.1 µM | [6] 11 µM | [7] 6.61 µM | HGF (gene 3082) 6.32 µM | [19] 6.45 µM | [9] 3.83 µM | [10] 4.98 µM | [11] 26.5 µM | [13] 11.4 µM | [15] 6.41 µM | [16] 10.5 µM | [17] 6.1 µM | [18] 3.51 µM
inactive: [8] | [12]

Cc1ccc(C(C)C)c(O)c1
not listed: [7] | [14] | [17]
inactive: all other assays above

CN1CCCC1=O
not listed: [7] | [14] | [17] | [18] | [19]
inactive: all other assays above

CCNc1cccc(C)c1
not listed: [19]
inactive: all other assays above
